Measurements: PubChem BioAssay (NCI)
About 79,000 compounds went through this panel and 15% of them were active in at least one assay; those are over-represented in the sample as a whole. Calls of active or inactive are those of the source. Rule as the data show it: active = growth inhibition above about 70%; inactive = the rest.

Tests used:
[1] = NCI Yeast Anticancer Drug Screen. Data for the rad52 strain (AID 147);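 also: 0% = growth of vehicle-treated control cultures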; conditions: S. cerevisiae rad52 mutant growth inhibition, hits give high values
How it was run: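 Genetically altered yeast (DNA damage repair defect) treated with compound; inhibition calculated relative to vehicle.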

[2] = NCI Yeast Anticancer Drug Screen. Data for the wt1 strain (AID 149);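 also: 0% = growth of vehicle-treated wt1 cultures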; conditions: S. cerevisiae wt1 strain (SPY 50644) growth inhibition, hits give high values
How it was run: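 Yeast wt1 strain exposed to compounds; growth inhibition measured relative to vehicle-treated controls.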

[3] = NCI Yeast Anticancer Drug Screen. Data for the rad50EPP+ strain (AID 151);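 also: 0% = growth of vehicle-treated control cultures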; conditions: S. cerevisiae rad50 mutant strain, hits give high values
How it was run: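 Strain rad50EPP+; compound exposure; % growth inhibition vs vehicle.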

[4] = NCI Yeast Anticancer Drug Screen. Data for the mgt1 strain (AID 153); conditions: S. cerevisiae mgt1 mutant growth inhibition, hits give high values
How it was run: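 Read-out: yeast growth inhibition vs vehicle control. Strain mgt1, drawn from a panel altered in DNA damage repair or cell cycle control.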

[5] = NCI Yeast Anticancer Drug Screen. Data for the rad50 strain (AID 155);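 also: 0% = growth of vehicle-only cultures of the same strain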; conditions: S. cerevisiae rad50 strain growth inhibition, hits give high values
How it was run: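 Yeast carrying a defined DNA repair defect were exposed to test compounds, and growth was compared with vehicle-treated controls to give percent inhibition.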

[6] = NCI Yeast Anticancer Drug Screen. Data for the mec2-1 strain (AID 157); conditions: S. cerevisiae mec2-1 strain, hits give high values
How it was run: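 Cells of the genetically defined mec2-1 yeast strain are incubated with test compound. Inhibition of growth is calculated against vehicle-treated controls.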

[7] = NCI Yeast Anticancer Drug Screen. Data for the rad14 strain (AID 159);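 also: 0% = growth of vehicle-treated control cultures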; conditions: S. cerevisiae rad14 strain growth inhibition, hits give high values
How it was run: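 Yeast cells carrying a defined DNA-repair defect were exposed to compounds, and growth inhibition was calculated relative to vehicle-treated control cultures.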

[8] = NCI Yeast Anticancer Drug Screen. Data for the sgs1 mgt1 strain (AID 161);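 also: 0% = growth of cultures given vehicle only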; conditions: S. cerevisiae sgs1 mgt1 strain, hits give high values
How it was run: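 Mutant yeast exposed to compound; growth scored against vehicle-only wells.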

[9] = NCI Yeast Anticancer Drug Screen. Data for the CLN2oe strain (AID 163);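 also: 0% = growth of vehicle-only control cultures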; conditions: S. cerevisiae CLN2oe strain, hits give high values
How it was run: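 Strain altered in cell-cycle control, incubated with compound; growth compared to solvent-treated controls.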

[10] = NCI Yeast Anticancer Drug Screen. Data for the cln2 rad14 strain (AID 165);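 also: 0% = growth equal to vehicle treated cultures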; conditions: S. cerevisiae cln2 rad14 strain, hits give high values
How it was run: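 The screen exposed genetically defined yeast (cln2 rad14) to test compounds and scored growth inhibition relative to vehicle-treated controls.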

[11] = NCI Yeast Anticancer Drug Screen. Data for the bub3 strain (AID 167); conditions: S. cerevisiae bub3 mutant strain, hits give high values
How it was run: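 Compounds were applied to a genetically altered yeast strain carrying a cell-cycle control defect. Growth inhibition was scored against vehicle-treated controls.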

[12] = NCI Yeast Anticancer Drug Screen. Data for the wt2 strain (AID 169);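 also: 0% = growth of vehicle-treated yeast cultures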; conditions: S. cerevisiae wt2 strain growth inhibition, hits give high values
How it was run: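 Steps: yeast strain treated with compound; growth recorded; inhibition calculated relative to cultures given vehicle alone.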

[13] = NCI Yeast Anticancer Drug Screen. Data for the sgs1 strain (AID 173);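 also: 0% = growth of vehicle-only control cultures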; conditions: S. cerevisiae sgs1 mutant, hits give high values
How it was run: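 Inhibition of yeast growth served as the measure. The mutant strain was treated with each compound, and growth was normalised to cultures receiving vehicle alone.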

[14] = NCI Yeast Anticancer Drug Screen. Data for the mlh1 rad18 strain (AID 175); conditions: S. cerevisiae mlh1 rad18 strain growth inhibition, hits give high values
How it was run: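 Compound-treated yeast growth, normalised to vehicle controls. Strain bears defined DNA repair mutations.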

[15] = NCI Yeast Anticancer Drug Screen. Data for the rad18 strain (AID 177); conditions: S. cerevisiae rad18 mutant growth inhibition, hits give high values
How it was run: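 Inhibition values reflect reduced yeast growth compared with vehicle-treated controls, using a strain engineered with a DNA damage repair defect.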

[16] = at 5.0 µM (retest, dose inferred, filed as 0.5)
[17] = at 50.0 µM (retest, dose inferred, filed as 5.0)

Measured: growth inhibition

CCNCC(=O)O[C@]1(CC)C(=O)OCc2c1cc1n(c2=O)Cc2cc3ccccc3nc2-1
inactive: [1]; at 1.2 µM 38% | [1]; at 3.7 µM 28% | [1]; at 11.0 µM 20% | [1]; at 33.0 µM 19% | [1]; at 100.0 µM 16% | [2]; at 1.2 µM 19% | [2]; at 3.7 µM 12% | [2]; at 11.0 µM 13% | [2]; at 33.0 µM 2% | [2]; at 100.0 µM 4% | [3]; at 1.2 µM 35% | [3]; at 3.7 µM 25% | [3]; at 11.0 µM 9% | [3]; at 33.0 µM 2% | [3]; at 100.0 µM -11% | [4]; at 1.2 µM 22% | [4]; at 3.7 µM 33% | [4]; at 11.0 µM 26% | [4]; at 33.0 µM 18% | [4]; at 100.0 µM 23% | [5]; at 1.2 µM 22% | [5]; at 3.7 µM 15% | [5]; at 11.0 µM 17% | [5]; at 33.0 µM 10% | [5]; at 100.0 µM -6% | [6]; at 1.2 µM 35% | [6]; at 3.7 µM 19% | [6]; [16] 4% | [6]; at 11.0 µM 19% | [6]; at 33.0 µM 6% | [6]; at 100.0 µM 6% | [7]; at 1.2 µM 11% | [7]; at 3.7 µM 6% | [7]; at 11.0 µM -1% | [7]; at 33.0 µM 6% | [7]; at 100.0 µM 1% | [8]; [16] 31% | [8]; [17] 60% | [8]; at 50.0 µM 57.5% | [9]; at 1.2 µM 33% | [9]; at 3.7 µM 30% | [9]; at 11.0 µM 32% | [9]; at 33.0 µM 22% | [9]; at 100.0 µM 18% | [10]; [16] 15% | [10]; [17] 31% | [10]; at 50.0 µM 25.6% | [11]; at 1.2 µM 28% | [11]; at 3.7 µM 1% | [11]; [16] 7% | [11]; at 11.0 µM 14% | [11]; at 33.0 µM -2% | [11]; [17] 39% | [11]; at 50.0 µM 40.8% | [11]; at 100.0 µM -6% | [12]; at 1.2 µM -29% | [12]; at 3.7 µM -32% | [12]; at 11.0 µM -19% | [12]; at 33.0 µM 25% | [13]; at 1.2 µM 9% | [13]; at 3.7 µM 15% | [13]; at 11.0 µM 13% | [13]; at 33.0 µM 5% | [13]; at 100.0 µM -21% | [14]; [16] 16% | [14]; [17] 47% | [14]; at 50.0 µM 47.4% | [15]; at 1.2 µM 25% | [15]; at 3.7 µM 27% | [15]; at 11.0 µM 21% | [15]; at 33.0 µM 22% | [15]; at 100.0 µM 13%
active: [5]; [16] 72% | [5]; [17] 90% | [5]; at 50.0 µM 86% | [6]; [17] 73% | [6]; at 50.0 µM 76% | [12]; at 100.0 µM 76%
